We go through 40 compounds from PubChem BioAssay (Tox21).

Records with an inconclusive call do not appear. Unmarked numbers belong to inactive results. Active and inactive are the calls of the source. The call rests on the fitted dose curve; in most records, active means well fitted activation curve with a large enough effect in the signal ratio in the repeat runs, with a control signal flat (not every such curve was filed as active); inconclusive means weak or mixed curves, or effect the other way; inactive means no such curve, though single readings can be large or run the other way; the % refers to the signal ratio. Non-standard residues stand in square brackets, D forms with d. Residues, ends and D or L forms follow the SMILES beside them. pGlu = O=C1CC[C@@H](C(=O)O)N1; Thz = O=C(O)[C@@H]1CSCN1
On the % scale 0 is the no-effect control and ±100 the full control effect; potency means the concentration at half of the fitted maximal effect.

Androgen receptor (Homo sapiens), sequence (P10275 whole entry, looked up): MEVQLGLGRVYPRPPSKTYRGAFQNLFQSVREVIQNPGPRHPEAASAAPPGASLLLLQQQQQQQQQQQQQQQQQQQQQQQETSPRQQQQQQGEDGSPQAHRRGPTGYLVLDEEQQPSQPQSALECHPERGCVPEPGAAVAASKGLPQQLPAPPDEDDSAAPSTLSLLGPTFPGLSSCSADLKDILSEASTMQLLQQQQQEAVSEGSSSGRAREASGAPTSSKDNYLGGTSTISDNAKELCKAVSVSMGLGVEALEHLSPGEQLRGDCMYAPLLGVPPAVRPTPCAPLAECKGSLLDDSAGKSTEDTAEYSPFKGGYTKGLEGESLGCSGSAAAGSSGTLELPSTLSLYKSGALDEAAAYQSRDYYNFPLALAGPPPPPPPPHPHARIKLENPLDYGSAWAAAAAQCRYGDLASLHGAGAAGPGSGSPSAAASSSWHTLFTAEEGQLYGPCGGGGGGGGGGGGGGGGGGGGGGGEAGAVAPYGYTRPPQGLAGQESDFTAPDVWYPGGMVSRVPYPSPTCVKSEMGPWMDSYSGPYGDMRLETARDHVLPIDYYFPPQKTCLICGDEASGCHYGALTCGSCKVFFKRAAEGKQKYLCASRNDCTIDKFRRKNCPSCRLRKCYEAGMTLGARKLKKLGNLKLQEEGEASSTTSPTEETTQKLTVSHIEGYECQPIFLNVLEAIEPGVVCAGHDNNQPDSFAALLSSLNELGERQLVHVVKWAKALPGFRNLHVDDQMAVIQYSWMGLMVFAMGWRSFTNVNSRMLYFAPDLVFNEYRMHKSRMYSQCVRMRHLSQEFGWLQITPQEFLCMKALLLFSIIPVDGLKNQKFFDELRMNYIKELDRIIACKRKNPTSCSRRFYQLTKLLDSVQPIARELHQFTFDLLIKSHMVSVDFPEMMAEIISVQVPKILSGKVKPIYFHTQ

For this assay, the target named is Androgen receptor (Homo sapiens) (UniProt P10275). As to the kind of experiment: qHTS assay to identify small molecule agonists of the androgen receptor (AR) signaling pathway (AID 743036). Particulars: HEK293 AR-UAS-bla GripTite, beta-lactamase FRET ratio, 16 h; series mostly up to 62.4 µM; activation: at the top concentration. The text has this:
U.S. Tox21 Program National Center for Advancing Translational Sciences [NCATS] NIH Chemical Genomics Center [NCGC] U.S. Environmental Protection Agency [EPA] National Institutes of Environmental Health Sciences [NIEHS] National Toxicology Program [NTP] U.S. Food and Drug Administration [FDA] Tox21 Assay Overview: Androgen receptor (AR), a nuclear hormone receptor, plays a critical role in AR-dependent prostate cancer and other androgen related diseases. Endocrine disrupting chemicals (EDCs) and their interactions with steroid hormone receptors like AR may cause disruption of normal endocrine function as well as interfere with metabolic homeostasis, reproduction, developmental and behavioral functions. To identify the compounds that activate AR signaling, GeneBLAzer AR-UAS-bla-GripTite cell line (Invitrogen, Carlsbad, CA, USA) containing a beta-lactamase reporter gene under the control of an Upstream Activator Sequence (UAS) stably integrated into HEK293 cells was used to screen the Tox21 10K compound library.
Tox21 Assay Protocol Summary: AR-bla cells were dispensed at 2,000 cells/6 uL/well of assay medium into black wall/clear-bottom 1536-well plates using a Multidrop Combi (ThermoFisher Scientific, Waltham, MA) dispenser. After the assay plates were incubated at 37C and 5% CO2 for 4 h, 23 nL of compounds dissolved in DMSO, positive controls or DMSO only was transferred to the assay plate by a Pintool station (Kalypsys, San Diego, CA). The plates were incubated at 37C and 5% CO2 for 16 h. Then 1 uL of LiveBLAzerTM B/G FRET substrate was added using a Bioraptr Flying Reagent Dispenser (FRD) workstation (Beckman Coulter, Indianapolis, IN, USA). The plates were incubated at room temperature for 2 h, and fluorescence intensity was measured by an Envision plate reader (PerkinElmer, Shelton, CT).
Turning to `CCC(=O)O[C@H]1CC[C@H]2[C@@H]3CCc4cc(O)ccc4[C@H]3CC[C@]12C`, the Potency was 3.01 µM (active).
Regarding `CN(C)CC/C=C1/c2ccccc2CSc2ccccc21`, the “activation” value is 3.1% [at 29.2 µM].
In the case of `O=C1CC[C@@H](C(=O)N2CSC[C@H]2C(=O)O)N1` ([pGlu]-[Thz]-OH), the “activation” value is -3.79%.
For `COC(F)(F)C(Cl)Cl`, the “activation” value was 16.5%.
`COc1cc(/C=C/C(=O)N2CCN(CC(=O)N3CCCC3)CC2)cc(OC)c1OC`: the “activation” value was -8.48%.
Consider `NC(=O)c1ccc[n+]([C@@H]2O[C@H](COP(=O)([O-])OP(=O)(O)OC[C@H]3O[C@@H](n4cnc5c(N)ncnc54)[C@H](O)[C@@H]3O)[C@@H](O)[C@H]2O)c1`, for which the “activation” value is 5.72% [at 29.2 µM].
In the case of `CCN(CC)c1ccc(N=Nc2ccc(S(=O)(=O)N(C)C)cc2)c(S(=O)(=O)NCC[n+]2ccccc2)c1`, the “activation” value is -0.66%.
`CC[C@H]1NC(=O)[C@@H](NC(=O)c2ncccc2O)[C@@H](C)OC(=O)[C@H](c2ccccc2)NC(=O)[C@@H]2CC(=O)CCN2C(=O)[C@H](Cc2ccccc2)N(C)C(=O)[C@@H]2CCCN2C1=O`: the “activation” value is -0.291%.
On the same count and under the same terms, the result for `OCCN1CCN(CC/C=C2/c3ccccc3Sc3ccc(Cl)cc32)CC1` reads 3.15% [at 29.2 µM].
With `O=S(=O)(O)c1cc(O)c2c(N=Nc3ccc(Nc4ccccc4)c4c(S(=O)(=O)O)cccc34)cc(S(=O)(=O)O)cc2c1`, the “activation” value is -3.9%.
For the compound `CC(=O)O[C@H]1CC[C@@]2(C)C(=CC[C@@H]3[C@@H]2CC[C@]2(C)C(c4cccnc4)=CC[C@@H]32)C1`, the “activation” value is -4.33%.
Turning to `CCCCCCCCCCCCOCCCN`, the “activation” value was -4%.
As for `CC(CN(C)C)CN1c2ccccc2S(=O)(=O)c2ccccc21` (stereo not given), the “activation” value was -0.98%.
The same measure, in the same setting: with `CCCCCCCCCCCCCCCC(=O)OC[C@@H](COP(=O)([O-])OCC[N+](C)(C)C)OC(=O)CCCCCCCCCCCCCCC` the figure was -0.204%; with `COc1ccc2c(=O)c(C)c(-c3ccccc3)oc2c1CN(C)C`, 11.8%; with `CC(NNC(=O)c1ccccc1)c1ccccc1` (stereo not given), -13.2%.
The same measure, in the same setting: with `Cc1cccc(C)c1N(CCCc1cccnc1)C(=O)C(C)N` (stereo not given) the figure was -8.04%; with `CCCCCc1ccc(C)cc1O`, 2.69%.
On to `Nc1c(Br)cc(Br)cc1CNC1CCC(O)CC1` (stereo not given), for which the Potency was 4.77 µM (active).
With `CCOC(=O)c1c[nH]c2cc(OCC(C)C)c(OCC(C)C)cc2c1=O`, the “activation” value is 1.28%.
Take `C[N+]1(C)CCN(CC(O)(c2ccccc2)C2CCCCC2)CC1` (stereo not given): the “activation” value was -4.38%.
Consider `CC(CN1c2ccccc2Sc2ccc(S(=O)(=O)N(C)C)cc21)N(C)C` (stereo not given), for which the “activation” value is -2.4%.
As to `CC(=O)O[C@]1(C(C)=O)CC[C@H]2[C@@H]3CCC4=CC(=O)CC[C@]4(C)[C@@]3(F)[C@@H](O)C[C@@]21C`, the “activation” value was 8.96%.
Regarding `CN(C)c1ccc(C(=C2C=CC(=[N+](C)C)C=C2)c2c(O)c(S(=O)(=O)[O-])cc3cc(S(=O)(=O)O)ccc23)cc1`, the “activation” value is -0.0832%.
`O=C(O)c1cc(N=Nc2ccc(O)c(C(=O)O)c2)ccc1O`: the “activation” value is 2.35%.
Take `O=C(O)C1=C(CSc2nnnn2CS(=O)(=O)O)CS[C@@H]2[C@H](NC(=O)[C@H](O)c3ccccc3)C(=O)N12`: the “activation” value was 11.6%.
Take `O=C(O)c1c(Cl)c(Cl)c(Cl)c(Cl)c1-c1c2cc(I)c(=O)c(I)c-2oc2c(I)c(O)c(I)cc12`: the “activation” value is 1.08%.
On to `CCCC(=O)N1CCCN(c2nc(N)c3cc(OC)c(OC)cc3n2)CC1`, for which the “activation” value is -2.55%.
As to `O=C(OC[C@H]1O[C@](O)(COC(=O)c2cccnc2)[C@@H](OC(=O)c2cccnc2)[C@@H]1OC(=O)c1cccnc1)c1cccnc1`, the “activation” value was -9.5%.
As to `C[C@]12CC[C@@H]3c4ccc(OC(=O)c5ccccc5)cc4CC[C@H]3[C@@H]1CC[C@@H]2O`, the Potency was 3.38 µM (active).
Consider `CCOC(=O)COc1ccc2c(C)c(CCN(CC)CC)c(=O)oc2c1`, for which the “activation” value is -0.0783%.
Still for that read-out and setting: the result for `CS(=O)(=O)OCC(O)C(O)COS(C)(=O)=O` (stereo not given) reads -1.06%.
In the case of `NCCCC[C@H](N)C(=O)O`, the “activation” value was -3.21%.
`COC(=O)C1=C(C)NC(C)=C(C(=O)O[C@H]2CCN(Cc3ccccc3)C2)[C@H]1c1cccc([N+](=O)[O-])c1`: the “activation” value is -10.6%.
Turning to `N[C@@H](C(=O)N[C@@H]1C(=O)N2C(C(=O)O)=C(CSc3cn[nH]n3)CS[C@H]12)c1ccc(O)cc1`, the “activation” value was 12.5%.
Take `CC(C)CCC[C@@H](C)[C@H]1CC(=O)C2=C3CC[C@H]4C[C@@H](O)CC[C@]4(C)[C@H]3CC[C@@]21C`: the “activation” value is 2.96%.
Regarding `CCCCCCCCCCCCCCCCCCCCCC(=O)Nc1ccn([C@@H]2O[C@H](CO)[C@@H](O)[C@@H]2O)c(=O)n1`, the “activation” value was -4.97%.
For `CCCCCCCCCCCCCCCCCC(=O)OC[C@@H](O)[C@H]1OC[C@H](O)[C@H]1O`, the “activation” value was 0.827%.
Take `CCc1ccc(S(=O)(=O)O)cc1`: the “activation” value was -0.291%.
In the case of `CO/N=C(\C(=O)N[C@@H]1C(=O)N2C(C(=O)O)=C(CSC(=O)c3ccco3)CS[C@H]12)c1csc(N)n1`, the “activation” value is 1.3%.
